# Assay results taken from PubChem BioAssay (NCI).
# This is part of a sample that, as a whole, favours compounds with a hit. Of some 83,000 tested, about 20% had one in any assay.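 Assay: single dose, 48 h. Readout: percent growth (0 = no net growth; negative = cell death). Active: <10.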 Active and inactive are the calls of the source.
# Test system: SK-OV-3 ovarian
# Assay: NCI-60 one-dose screen, 48 h (100 = growth as untreated, 0 = no growth, -100 = all killed)
# Details: 10 µM unless noted
row,Compound,growth
1,O=S(=O)(NCCCNc1nccc(-n2ccc3cccnc32)n1)c1cccc(C(F)(F)F)c1,112% (inactive)
2,CC(C)(C)n1cc(-c2ccnc(NCCNS(=O)(=O)c3ccc(F)cc3)c2)c(-c2cccc(O)c2)n1,79.3% (inactive)
3,O=C(NNC(=O)N1c2ccccc2C=Cc2ccccc21)c1ccc2ccccc2c1,110% (inactive)
4,CN(C[C@H]1Cc2c(cccc2N2CCN(Cc3ccccn3)CC2)CN1)[C@H]1CCCc2cccnc21,51.2% (inactive)
5,CCCCCCCCC(C)OC(=O)c1nn(C(C)=O)c2ccccc12 (stereo not given),109% (inactive)
6,OC(c1cc2cc(Br)ccc2c2cc(Br)ccc12)C1CCCCN1 (stereo not given),-55.4% (active)
7,O=C(NS(=O)(=O)c1ccc2ccccc2c1)n1cc(-c2ccncc2)c(-c2ccc(Cl)c(O)c2)n1,81.8% (inactive)
8,Cc1cc(N)n(S(=O)(=O)c2oc(-c3ccccc3)nc2C#N)n1,91.8% (inactive)
9,O=[N+]([O-])c1ccc(C(c2ccccc2)c2ccccc2)cc1,102% (inactive)
10,CN(C)c1oc(C2OC2c2ccccc2)nc1C#N (stereo not given),79.2% (inactive)
11,Cc1ccc(S(=O)(=O)NC(=O)n2cc(-c3ccncc3)c(-c3ccc(Cl)c(O)c3)n2)cc1,101% (inactive)
12,CN(CCCCN(C[C@H]1Cc2ncccc2CN1)[C@H]1CCCc2cccnc21)C1CCC(F)(F)CC1,90.6% (inactive)
13,Cc1cc(C2(c3cc(C)c(O)cc3C)OS(=O)(=O)c3ccccc32)c(C)cc1O,101% (inactive)
14,NC(=O)CCCN1C/C(=C\c2ccccc2)C(=O)c2ccccc21,89.5% (inactive)
15,Cc1ccc(S(=O)(=O)NCCCNc2cc(-c3cn(C(C)(C)C)nc3-c3cccc(O)c3)ccn2)cc1,85.7% (inactive)
16,Cc1nc2ncccc2nc1Nc1ccc(S(=O)(=O)Nc2ccccn2)cc1,89.1% (inactive)
17,COc1ccc(NC(=O)c2c(Nc3ccc(OC)cc3OC)n[nH]c2N)c(OC)c1,92% (inactive)

row,Compound,growth
1,CCOC(=O)c1cn2c3c(cc(C)cc3c1=O)C(=O)/C(=C/c1ccccc1)C2,82.3% (inactive)
2,N=c1ccc2nc3ccc(N)cc3sc-2c1,58.4% (inactive)
3,CC12CCC3C4(C)COC(c5ccccc5Cl)OC4CCC3(C)C1CC(C1=CCOC1=O)O2 (stereo not given),94.5% (inactive)
4,C=C1CCC2C(C)(CO)C(O)CCC2(C)C1CC(NCc1ccccc1)C1=CCOC1=O (stereo not given),105% (inactive)
5,c1cc(C2=N[C@@H]3c4ccccc4C[C@@H]3O2)nc(C2=N[C@@H]3c4ccccc4C[C@@H]3O2)c1,117% (inactive)
6,COC1=C(OC)C(=O)C(CCCCCCCCCC[P+](c2ccccc2)(c2ccccc2)c2ccccc2)=C(C)C1=O,-40% (active)
7,COc1ccc(-c2cc(-c3ccccc3)nc(SCCCC(=O)NO)n2)cc1OC,-0.339% (active)
8,Nc1cccc(-c2nc3sccn3c2-c2ccnc(NCCNS(=O)(=O)c3ccc(C(F)(F)F)cc3)n2)c1,53.5% (inactive)
9,C=C1CCC2C(C)(CO)C(O)CCC2(C)C1C/C=C1/C(=O)OCC1O/C=C/c1ccccc1 (stereo not given),125% (inactive)
10,CCN(CC)CCC(CNc1ccnc2cc(Cl)ccc12)c1ccccc1 (stereo not given),85.6% (inactive)
11,Cn1cnc2c(N3CCN(C(=O)OCc4ccc5c(Cl)cc(Cl)c(O)c5n4)CC3)nc(Cl)nc21,97.6% (inactive)
12,C=C1CCC2C(C)(CO)C(O)CCC2(C)C1C/C=C1/C(=O)OCC1Oc1ccccc1C (stereo not given),122% (inactive)
13,COc1ccc(S(=O)(=O)NCCCNc2nccc(-n3ccc4cccnc43)n2)cc1,119% (inactive)
14,CCN(CC)CCC(CNc1ccnc2cc(Cl)ccc12)c1ccc(Cl)cc1 (stereo not given),-12.9% (active)
15,COc1ccc(Nc2nn3c(C)cc(C)nc3c2C(=O)Nc2ccc(C)cc2)c(OC)c1,87.7% (inactive)
16,CCCCCCN1CSC(=S)N(CCCCCC)C1,107% (inactive)
17,O=C(NS(=O)(=O)c1ccccc1)n1cc(-c2ccncc2)c(-c2ccc(Cl)c(O)c2)n1,102% (inactive)

# Test system: IGROV1 ovarian
# Assay: as above
# Details: 10 µM unless noted
row,Compound,growth
1,O=S(=O)(NCCCNc1nccc(-n2ccc3cccnc32)n1)c1cccc(C(F)(F)F)c1,107% (inactive)
2,CC(C)(C)n1cc(-c2ccnc(NCCNS(=O)(=O)c3ccc(F)cc3)c2)c(-c2cccc(O)c2)n1,68.9% (inactive)
3,Cc1ccc(-c2cc3nc(C(Cl)Cl)nc(-c4ccccc4C)n3n2)cc1,83.7% (inactive)
4,O=C(NNC(=O)N1c2ccccc2C=Cc2ccccc21)c1ccc2ccccc2c1,102% (inactive)
5,CN(C[C@H]1Cc2c(cccc2N2CCN(Cc3ccccn3)CC2)CN1)[C@H]1CCCc2cccnc21,49.2% (inactive)
6,CCCCCCCCC(C)OC(=O)c1nn(C(C)=O)c2ccccc12 (stereo not given),105% (inactive)
7,OC(c1cc2cc(Br)ccc2c2cc(Br)ccc12)C1CCCCN1 (stereo not given),-67% (active)
8,O=C(NS(=O)(=O)c1ccc2ccccc2c1)n1cc(-c2ccncc2)c(-c2ccc(Cl)c(O)c2)n1,60.2% (inactive)
9,Cc1cc(N)n(S(=O)(=O)c2oc(-c3ccccc3)nc2C#N)n1,97.9% (inactive)
10,O=[N+]([O-])c1ccc(C(c2ccccc2)c2ccccc2)cc1,84.4% (inactive)
11,CN(C)c1oc(C2OC2c2ccccc2)nc1C#N (stereo not given),90.6% (inactive)
12,Cc1ccc(S(=O)(=O)NC(=O)n2cc(-c3ccncc3)c(-c3ccc(Cl)c(O)c3)n2)cc1,112% (inactive)
13,CN(CCCCN(C[C@H]1Cc2ncccc2CN1)[C@H]1CCCc2cccnc21)C1CCC(F)(F)CC1,111% (inactive)
14,Cc1cc(C2(c3cc(C)c(O)cc3C)OS(=O)(=O)c3ccccc32)c(C)cc1O,107% (inactive)
15,CC1CN(c2oc(-c3ccccc3)nc2C#N)CC(C)O1 (stereo not given),97.7% (inactive)
16,NC(=O)CCCN1C/C(=C\c2ccccc2)C(=O)c2ccccc21,102% (inactive)
17,Cc1ccc(S(=O)(=O)NCCCNc2cc(-c3cn(C(C)(C)C)nc3-c3cccc(O)c3)ccn2)cc1,61.7% (inactive)
18,COc1ccc(NC(=O)c2c(Nc3ccc(OC)cc3OC)n[nH]c2N)c(OC)c1,93.7% (inactive)

row,Compound,growth
1,CCOC(=O)c1cn2c3c(cc(C)cc3c1=O)C(=O)/C(=C/c1ccccc1)C2,93.2% (inactive)
2,N=c1ccc2nc3ccc(N)cc3sc-2c1,40.6% (inactive)
3,CC12CCC3C4(C)COC(c5ccccc5Cl)OC4CCC3(C)C1CC(C1=CCOC1=O)O2 (stereo not given),82.9% (inactive)
4,c1cc(C2=N[C@@H]3c4ccccc4C[C@@H]3O2)nc(C2=N[C@@H]3c4ccccc4C[C@@H]3O2)c1,104% (inactive)
5,COc1ccc(-c2cc(-c3ccccc3)nc(SCCCC(=O)NO)n2)cc1OC,15.6% (inactive)
6,N=C(N)c1ccc(-c2cc(Cl)cc(Cl)c2)cn1,89.1% (inactive)
7,Nc1cccc(-c2nc3sccn3c2-c2ccnc(NCCNS(=O)(=O)c3ccc(C(F)(F)F)cc3)n2)c1,36.3% (inactive)
8,C=C1CCC2C(C)(CO)C(O)CCC2(C)C1C/C=C1/C(=O)OCC1O/C=C/c1ccccc1 (stereo not given),84.1% (inactive)
9,CCN(CC)CCC(CNc1ccnc2cc(Cl)ccc12)c1ccccc1 (stereo not given),80.2% (inactive)
10,COc1ccc(-c2ccc(-c3ccc(C(=N)N)cn3)s2)cc1OC,101% (inactive)
11,Cn1cnc2c(N3CCN(C(=O)OCc4ccc5c(Cl)cc(Cl)c(O)c5n4)CC3)nc(Cl)nc21,66% (inactive)
12,C=C1CCC2C(C)(CO)C(O)CCC2(C)C1C/C=C1/C(=O)OCC1Oc1ccccc1C (stereo not given),73.7% (inactive)
13,COc1ccc(S(=O)(=O)NCCCNc2nccc(-n3ccc4cccnc43)n2)cc1,103% (inactive)
14,CCN(CC)CCC(CNc1ccnc2cc(Cl)ccc12)c1ccc(Cl)cc1 (stereo not given),33.5% (inactive)
15,N=C(N)c1ccc(-c2ccc(-c3ccc(-c4cccs4)s3)s2)cc1,96.2% (inactive)
16,COc1ccc(Nc2nn3c(C)cc(C)nc3c2C(=O)Nc2ccc(C)cc2)c(OC)c1,97.1% (inactive)
17,CCCCCCN1CSC(=S)N(CCCCCC)C1,101% (inactive)
18,O=C(NS(=O)(=O)c1ccccc1)n1cc(-c2ccncc2)c(-c2ccc(Cl)c(O)c2)n1,96.8% (inactive)
